A number with no mark means an inactive call. Results filed as inconclusive are left out. Active and inactive are the calls of the source. Unless noted, calls follow the shape of the dose curve; as a rule, active = well fitted curve in either direction with a large enough effect (not every such curve was filed as active); inconclusive = small, poorly fitted or top-dose-only effect, or another doubt; inactive = flat fitted curve, though single readings scatter.
Experiments:
[1] = molecular target: Lysosomal acid glucosylceramidase (Homo sapiens) (UniProt P04062); assay: Glucocerebrosidase-p2 (AID 348; in the data active = potency below about 10 µM; also: potency is read from the fitted curve at half-maximal effect); conditions: purified GBA, blue fluorogenic substrate, 40 min
Chain of Lysosomal acid glucosylceramidase (Homo sapiens) (P04062 whole entry, looked up): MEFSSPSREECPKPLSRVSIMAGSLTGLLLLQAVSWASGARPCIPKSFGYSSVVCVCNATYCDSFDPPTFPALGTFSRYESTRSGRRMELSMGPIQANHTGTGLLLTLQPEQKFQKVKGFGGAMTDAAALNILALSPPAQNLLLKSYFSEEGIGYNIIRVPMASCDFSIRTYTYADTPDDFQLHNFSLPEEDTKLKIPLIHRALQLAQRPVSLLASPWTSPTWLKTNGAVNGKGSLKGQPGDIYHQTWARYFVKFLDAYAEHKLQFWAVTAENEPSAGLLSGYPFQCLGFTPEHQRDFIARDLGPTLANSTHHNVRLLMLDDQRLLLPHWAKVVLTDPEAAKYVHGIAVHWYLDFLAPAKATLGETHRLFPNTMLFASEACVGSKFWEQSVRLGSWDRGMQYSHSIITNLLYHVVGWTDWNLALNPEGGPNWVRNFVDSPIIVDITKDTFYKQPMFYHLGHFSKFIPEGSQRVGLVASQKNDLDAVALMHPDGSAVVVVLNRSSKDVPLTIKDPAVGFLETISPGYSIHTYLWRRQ
In short: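 Compounds titrated from 0.6 nM upwards against 0.2 nM enzyme in pH 5.9 citric acid/KH2PO4, taurocholate, tween-20; blue fluorogenic substrate 80 uM, 40 min room temperature, stopped and read Ex 365/Em 440 for AC50.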

[2] = AP1 Signaling Pathway (AID 357); conditions: ME-180 AP-1-bla reporter, EGF-induced, beta-lactamase ratio, 5 h; at 7.69 µM (top of the series) unless noted;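 also: ME-180 reporter cells stimulated with EGF at its EC50 level; % is scaled to controls: 0 for no effect and ±100 for the full control effect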
In short: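 Cells are seeded overnight, exposed to compound titrations and an EC50 level of EGF for 5 hours at 37 °C, then loaded with CCF4 dye for 2.5 hours. Beta-lactamase activity under the AP-1 element is read as a blue/green ratio.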

[3] = molecular target: Cytochrome P450 1A2 (Homo sapiens) (UniProt P05177); assay: p450-cyp1a2 (AID 410; calls by dose curve; also: potency is read from the fitted curve at half-maximal effect;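 as to activity change, negative = inhibition: -100% = full effect of reference inhibitor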); conditions: recombinant CYP1A2, luciferin-ME demethylation, luminescence; series mostly up to 11.4 µM
Chain of Cytochrome P450 1A2 (Homo sapiens) (P05177 whole entry, looked up): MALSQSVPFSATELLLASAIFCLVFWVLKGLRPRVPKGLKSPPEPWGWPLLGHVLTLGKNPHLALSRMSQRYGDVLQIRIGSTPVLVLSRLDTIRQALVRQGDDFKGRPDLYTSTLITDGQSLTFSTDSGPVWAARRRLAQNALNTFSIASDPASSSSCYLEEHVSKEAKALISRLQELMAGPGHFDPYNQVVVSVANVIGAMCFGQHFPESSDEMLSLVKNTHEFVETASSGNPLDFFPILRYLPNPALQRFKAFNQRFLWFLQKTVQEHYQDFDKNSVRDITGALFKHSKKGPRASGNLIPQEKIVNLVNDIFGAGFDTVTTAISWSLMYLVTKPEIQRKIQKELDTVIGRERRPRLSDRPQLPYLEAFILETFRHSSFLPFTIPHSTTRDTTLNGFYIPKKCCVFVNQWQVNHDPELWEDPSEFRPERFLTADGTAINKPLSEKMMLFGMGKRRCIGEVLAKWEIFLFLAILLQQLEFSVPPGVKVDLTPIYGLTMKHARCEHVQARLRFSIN
In short: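 20nM CYP1A2 with 100uM Luciferin-ME (at Km) in 100mM KPO4; compound preincubated 10 min, NADPH regeneration added, 60 min at room temperature. Luciferin quantified by luminescence after detection reagent; normalized to 57 uM furafylline.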

[4] = NFAT Signaling Pathway (AID 444); conditions: Jurkat NFAT-bla M1, carbachol, beta-lactamase ratio, 5 h; at 7.69 µM (top of the series) unless noted;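 also: carbachol stimulus at about its EC50 of 1 µM final; % is scaled to controls: 0 for no effect and ±100 for the full control effect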
In short: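 Read-out: CCF4 FRET ratio (460 nm/530 nm) after 1 h RT dye loading, used for %activity and AC50 from titration series. Cells: Jurkat NFAT-β-lactamase/M1 line, treated with compound plus 1 uM carbachol for 5 h, 37 °C.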

[5] = Stat Signaling Pathway (AID 446); conditions: ME-180 SIE beta-lactamase reporter, IL-6 stimulated, 5 h; at 7.69 µM (top of the series) unless noted;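 also: ME-180 cervical cancer cells given 40 pM IL-6 alongside compound; SIE-controlled beta-lactamase reporter measured as 460/530 nm FRET emission ratio; % is scaled to controls: 0 for no effect and ±100 for the full control effect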
In short: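 ME-180 SIE-bla cells; overnight plating; cpd + IL-6 40 pM, 5 h, 37 C; LiveBLAzer 2.5 h RT; 460/530 nm emission ratio. Normalized to 300 pM IL-6 and 125 nM JAK inhibitor controls.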

[6] = molecular target: Glucocorticoid receptor (Homo sapiens) (UniProt P04150); assay: GR-GFP Redistribution (AID 450;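 active = compounds whose dose series gives a full or clear partial fitted curve of increased nuclear translocation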; also: potency is read from the fitted curve at half-maximal effect); conditions: U2OS GR-GFP nuclear translocation, laser cytometry, 2 h
Chain of Glucocorticoid receptor (Homo sapiens) (P04150 whole entry, looked up, the tested form may be a part): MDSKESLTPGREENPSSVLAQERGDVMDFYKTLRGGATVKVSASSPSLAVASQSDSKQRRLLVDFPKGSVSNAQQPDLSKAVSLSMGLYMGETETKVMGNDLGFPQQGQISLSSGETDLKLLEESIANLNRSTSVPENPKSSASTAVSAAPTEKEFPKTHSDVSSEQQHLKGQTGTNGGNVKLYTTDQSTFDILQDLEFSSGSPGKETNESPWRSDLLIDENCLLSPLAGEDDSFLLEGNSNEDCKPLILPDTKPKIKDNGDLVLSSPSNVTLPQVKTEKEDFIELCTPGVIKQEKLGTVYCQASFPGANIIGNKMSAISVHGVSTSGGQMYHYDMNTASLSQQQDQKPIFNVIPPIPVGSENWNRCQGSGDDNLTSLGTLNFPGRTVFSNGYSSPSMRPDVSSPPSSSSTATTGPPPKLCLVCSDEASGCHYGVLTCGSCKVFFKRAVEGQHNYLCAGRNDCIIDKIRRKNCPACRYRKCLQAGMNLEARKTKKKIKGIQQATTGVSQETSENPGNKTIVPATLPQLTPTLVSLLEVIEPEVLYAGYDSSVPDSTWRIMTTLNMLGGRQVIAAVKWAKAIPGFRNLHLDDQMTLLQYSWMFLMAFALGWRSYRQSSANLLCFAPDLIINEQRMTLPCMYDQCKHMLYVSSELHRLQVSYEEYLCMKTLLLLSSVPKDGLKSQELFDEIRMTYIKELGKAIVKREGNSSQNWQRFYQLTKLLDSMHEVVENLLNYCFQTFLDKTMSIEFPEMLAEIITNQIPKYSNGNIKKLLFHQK

[7] = molecular target: Glucocorticoid receptor (Homo sapiens) (UniProt P04150); assay: GR-EFC Redistribution (AID 451; calls by dose curve; also: potency is read from the fitted curve at half-maximal effect); conditions: CHO-K1 GR-EFC translocation, beta-gal luminescence, 2 h
In short: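 Translocation of GR-ED fusion to nuclear EA restores b-gal, read by luminescence after 1 h room-temperature detection. Engineered CHO-K1 biosensor cells, 1,000/well, exposed 2 h at 37 C to titrations up to 46 uM final.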

[8] = molecular target: Mitogen-activated protein kinase 10 (Mus musculus) (UniProt Q61831); assay: JNK3 AlphaScreen Assay (AID 530); conditions: JNK3 lysate, c-Jun phosphorylation; series mostly up to 57.1 µM;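 also: kinase came from lysate of stimulated human HepG2 cells; signal reports phosphorylation of biotinylated GST-cJun 1-79 at Ser73 with 10 µM ATP; % is scaled to controls: 0 for no effect and ±100 for the full control effect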
In short: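 Compound titrations were preincubated 15 minutes at room temperature with substrate, antibody and pre-activated JNK3-containing HepG2 lysate. Reactions were started with 10 uM ATP and stopped with EDTA-containing bead buffer for AlphaScreen detection.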

[9] = molecular target: 3',5'-cyclic-AMP phosphodiesterase 4B (Homo sapiens) (UniProt Q07343); assay: qHTS Assay for Inhibitors of PDE-IV (AID 607; active = well fitted activation curve with a large enough effect in the main read-out, with a control signal flat, not every such curve was filed as active; also: % of control where 0% means no effect); conditions: HEK293 ACTOne CNG channel cells, membrane potential fluorescence; series mostly up to 22.9 µM
Chain of 3',5'-cyclic-AMP phosphodiesterase 4B (Homo sapiens) (Q07343 whole entry, looked up): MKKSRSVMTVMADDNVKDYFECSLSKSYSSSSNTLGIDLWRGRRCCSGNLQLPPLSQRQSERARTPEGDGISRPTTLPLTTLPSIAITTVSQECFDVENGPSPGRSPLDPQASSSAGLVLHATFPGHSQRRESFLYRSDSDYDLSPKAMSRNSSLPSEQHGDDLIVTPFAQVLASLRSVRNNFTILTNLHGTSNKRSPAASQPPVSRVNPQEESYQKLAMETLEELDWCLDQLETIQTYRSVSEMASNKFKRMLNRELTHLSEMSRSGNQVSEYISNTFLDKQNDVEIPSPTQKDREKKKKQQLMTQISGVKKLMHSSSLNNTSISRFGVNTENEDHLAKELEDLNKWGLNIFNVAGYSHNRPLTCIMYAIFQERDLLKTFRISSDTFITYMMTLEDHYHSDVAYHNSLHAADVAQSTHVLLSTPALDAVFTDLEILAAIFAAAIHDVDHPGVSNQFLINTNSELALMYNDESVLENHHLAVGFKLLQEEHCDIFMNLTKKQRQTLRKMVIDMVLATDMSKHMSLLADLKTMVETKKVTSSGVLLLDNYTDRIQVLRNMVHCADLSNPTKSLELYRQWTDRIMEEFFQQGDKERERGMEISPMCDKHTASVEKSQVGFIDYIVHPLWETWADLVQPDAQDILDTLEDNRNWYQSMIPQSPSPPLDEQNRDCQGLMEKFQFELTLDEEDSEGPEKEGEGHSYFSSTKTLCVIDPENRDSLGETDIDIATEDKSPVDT
In short: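 ACTOne HEK293 cells carry a modified cAMP-gated CNG channel and express endogenous PDE4; plated 1000 cells/well, compounds up to 22.9 uM final. Membrane-potential dye fluorescence (ex 535/em 590) was read; parental cells received 10 uM forskolin + 100 uM RO 20-1724.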

[10] = molecular target: Cytochrome P450 3A4 (Homo sapiens) (UniProt P08684); assay: qHTS Assay for Activators of Cytochrome P450 3A4 (AID 885; active = well fitted curve in the direction sought with a large enough effect; an effect the other way counts as inactive or inconclusive; also: nearly all actives have a fitted effect of over 65% in size); conditions: recombinant CYP3A4, Luciferin-PPXE luminescence, 60 min; series mostly up to 57.1 µM
Chain of Cytochrome P450 3A4 (Homo sapiens) (P08684 whole entry, looked up): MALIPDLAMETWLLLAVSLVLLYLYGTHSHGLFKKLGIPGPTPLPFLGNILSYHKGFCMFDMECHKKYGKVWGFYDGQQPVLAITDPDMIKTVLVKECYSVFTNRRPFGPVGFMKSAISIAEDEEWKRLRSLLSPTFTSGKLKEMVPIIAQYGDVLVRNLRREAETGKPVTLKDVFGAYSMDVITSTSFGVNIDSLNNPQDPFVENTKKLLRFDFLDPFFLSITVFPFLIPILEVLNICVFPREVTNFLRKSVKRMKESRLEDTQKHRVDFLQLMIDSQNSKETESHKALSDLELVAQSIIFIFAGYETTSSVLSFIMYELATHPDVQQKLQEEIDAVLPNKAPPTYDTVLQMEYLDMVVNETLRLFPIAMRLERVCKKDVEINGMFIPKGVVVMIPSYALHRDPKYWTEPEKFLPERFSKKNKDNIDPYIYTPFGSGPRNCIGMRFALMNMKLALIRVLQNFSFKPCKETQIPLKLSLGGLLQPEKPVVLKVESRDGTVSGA
In short: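 20nM CYP3A4 + 25uM Luciferin-PPXE (=KM), 200mM KPO4; cpd 10 min RT; NADPH regen, 60 min RT; stop w/ detection buffer, 20 min; luminescence. Normalized to 57 uM ketoconazole.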

[11] = molecular target: Cytochrome P450 2D6 (Homo sapiens) (UniProt P10635); assay: qHTS Assay for Inhibitors and Substrates of Cytochrome P450 2D6 (AID 891; active = well fitted curve in the direction sought with a large enough effect; an effect the other way counts as inactive or inconclusive; also: nearly all actives have a fitted effect of over 60% in size; also: potency is read from the fitted curve at half-maximal effect); conditions: recombinant CYP2D6, luciferin-ME EGE luminescence; series mostly up to 11.4 µM
Chain of Cytochrome P450 2D6 (Homo sapiens) (P10635 whole entry, looked up): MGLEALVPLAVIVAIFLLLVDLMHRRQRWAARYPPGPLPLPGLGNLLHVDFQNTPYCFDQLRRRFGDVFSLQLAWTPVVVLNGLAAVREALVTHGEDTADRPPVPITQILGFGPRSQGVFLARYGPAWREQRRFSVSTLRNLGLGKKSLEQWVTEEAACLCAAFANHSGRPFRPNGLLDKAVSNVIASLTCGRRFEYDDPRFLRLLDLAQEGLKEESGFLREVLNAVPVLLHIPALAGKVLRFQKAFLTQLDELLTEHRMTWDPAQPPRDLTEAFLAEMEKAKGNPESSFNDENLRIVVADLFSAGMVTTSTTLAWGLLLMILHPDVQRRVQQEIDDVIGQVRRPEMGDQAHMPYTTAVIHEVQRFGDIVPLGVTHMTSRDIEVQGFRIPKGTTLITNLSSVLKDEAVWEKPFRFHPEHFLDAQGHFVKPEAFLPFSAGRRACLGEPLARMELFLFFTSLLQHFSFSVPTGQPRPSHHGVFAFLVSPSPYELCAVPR
In short: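 Human CYP2D6 (5 nM) with 30 uM Luciferin-ME EGE (at Km) in 100 mM KPO4, compound preincubated 10 min, then NADPH regeneration system for 60 min at room temperature. Luciferin read by luminescence; normalized to 1.43 uM quinidine.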

[12] = molecular target: Cytochrome P450 2C19 (Homo sapiens) (UniProt P33261); assay: qHTS Assay for Inhibitors and Substrates of Cytochrome P450 2C19 (AID 899; active = well fitted curve in the direction sought with a large enough effect; an effect the other way counts as inactive or inconclusive; also: % is scaled to controls: 0 for no effect and ±100 for the full control effect; nearly all actives have a fitted effect of over 60% in size); conditions: recombinant CYP2C19, luciferin-H EGE luminescence; series mostly up to 11.4 µM
Chain of Cytochrome P450 2C19 (Homo sapiens) (P33261 whole entry, looked up): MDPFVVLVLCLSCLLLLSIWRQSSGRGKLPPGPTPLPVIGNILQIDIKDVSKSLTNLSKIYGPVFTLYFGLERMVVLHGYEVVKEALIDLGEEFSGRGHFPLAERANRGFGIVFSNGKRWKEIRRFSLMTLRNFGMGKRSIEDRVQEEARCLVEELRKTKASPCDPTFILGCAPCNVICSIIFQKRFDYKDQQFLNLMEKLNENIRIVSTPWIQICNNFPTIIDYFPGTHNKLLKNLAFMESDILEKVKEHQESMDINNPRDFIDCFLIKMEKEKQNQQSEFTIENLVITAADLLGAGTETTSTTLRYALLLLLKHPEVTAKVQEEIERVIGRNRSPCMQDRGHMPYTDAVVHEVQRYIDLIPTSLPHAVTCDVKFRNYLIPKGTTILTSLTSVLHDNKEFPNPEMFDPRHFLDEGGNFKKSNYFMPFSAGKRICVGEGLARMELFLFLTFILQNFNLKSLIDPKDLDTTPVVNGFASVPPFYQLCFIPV
In short: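 5nM enzyme + 10uM Luciferin-H EGE (=KM), 50mM KPO4; cpd pin-transferred, 10 min 37C; NADPH regen, 60 min 37C; stopped w/ luciferin detection reagent, 20 min; luminescence. Normalized to 57uM ketoconazole (AC100).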

Compound: O=[As](O)(O)c1ccc(N=Nc2ccc([As](=O)(O)O)cc2)cc1
- Potency [1]: > 11.4 µM
- activity change, negative = inhibition [2]: 2.76%
- Potency [3]: inactive
- activity change, negative = inhibition [4]: 2.59%
- activity, negative = inhibition [5]: 4.67%
- Potency [6]: > 46 µM
- Potency [7]: > 9.22 µM
- activity change, negative = inhibition [8]: 2.69% [at 11.4 µM]
- outcome [9]: inactive

Compound: CC[C@@]1(O)C(=O)OCc2c1cc1n(c2=O)Cc2cc3c(NC(=O)CN)cccc3nc2-1
- Potency [1]: > 11.4 µM
- activity change, negative = inhibition [2]: -9.07%
- activity change, negative = inhibition [3]: -12.3% [at 2.29 µM]
- activity change, negative = inhibition [4]: -29.2%
- activity, negative = inhibition [5]: -20.5%
- Potency [6]: > 46 µM
- Potency [7]: > 9.22 µM
- outcome [9]: inactive

Compound: CC1=NN(c2ccc(S(=O)(=O)O)cc2C)C(=[OH+])[C@H]1N=Nc1cc(S(=O)(=O)O)ccc1C(=O)O.O.[Cr]
- Potency [1]: > 11.4 µM
- activity change, negative = inhibition [2]: -5.8%
- Potency [3]: inactive
- activity change, negative = inhibition [4]: 12.1%
- activity, negative = inhibition [5]: 7.29%
- Potency [6]: > 46 µM
- activity change, negative = inhibition [8]: -0.77% [at 11.4 µM]
- outcome [9]: inactive

Compound: CC(C)(C)C(=O)CP(=O)(O)O
- Potency [1]: > 11.4 µM
- activity change, negative = inhibition [2]: 11.4%
- Potency [3]: inactive
- activity change, negative = inhibition [4]: -0.88%
- activity, negative = inhibition [5]: -5.75%
- Potency [6]: > 46 µM
- Potency [7]: > 9.22 µM
- outcome [9]: inactive

Compound: C1C[C@@H]2CN(CCCN3CCOCC3)[C@@H](C1)O2
- Potency [1]: > 11.4 µM
- activity change, negative = inhibition [2]: -6.14%
- Potency [3]: inactive
- activity change, negative = inhibition [4]: 9.72%
- activity, negative = inhibition [5]: 11.7%
- Potency [6]: > 46 µM
- Potency [7]: > 9.22 µM
- activity change, negative = inhibition [8]: 4.78% [at 11.4 µM]
- outcome [9]: inactive

Compound: Nc1nc(N)c(N=Nc2ccc([As](=O)(O)O)c(O)c2)c(N)n1
- Potency [1]: > 11.4 µM
- activity change, negative = inhibition [2]: 1.26%
- Potency [3]: 6.31 µM (active)
- activity change, negative = inhibition [4]: -7.71%
- activity, negative = inhibition [5]: -1.21%
- Potency [6]: > 46 µM
- Potency [7]: > 9.22 µM
- activity change, negative = inhibition [8]: 1.64% [at 11.4 µM]
- outcome [9]: inactive

Compound: CC(C)c1nccn1Cc1ccc(Cl)cc1Cl
- Potency [1]: > 11.4 µM
- activity change, negative = inhibition [2]: -14.8%
- Potency [3]: inactive
- activity change, negative = inhibition [4]: -21%
- activity, negative = inhibition [5]: 1.75%
- Potency [6]: > 46 µM
- Potency [7]: > 9.22 µM
- activity change, negative = inhibition [8]: -0.456% [at 11.4 µM]
- outcome [9]: inactive

Compound: CCC1=C(C[C@H]2NCCc3cc(OC)c(OC)cc32)C[C@H]2c3ccccc3CCN2C1
- Potency [1]: > 11.4 µM
- activity change, negative = inhibition [2]: 9.05%
- Potency [3]: inactive
- activity change, negative = inhibition [4]: -19.1%
- activity, negative = inhibition [5]: 8.03%
- Potency [6]: > 46 µM
- Potency [7]: > 9.22 µM
- activity change, negative = inhibition [8]: 5.5% [at 11.4 µM]
- activity change, positive = activation [10]: -34.9% [at 11.4 µM]
- Potency [11]: 0.316 µM (active)

Compound: NC(CCl)=N[C@H]1CN2CCC1CC2
- Potency [1]: > 11.4 µM
- activity change, negative = inhibition [2]: 5.68%
- Potency [3]: inactive
- activity change, negative = inhibition [4]: 1.17%
- activity, negative = inhibition [5]: 13.9%
- Potency [6]: > 46 µM
- Potency [7]: > 9.22 µM
- activity change, negative = inhibition [8]: 1.59% [at 11.4 µM]
- outcome [9]: inactive

Compound: N[C@H](Cc1ccccc1)c1nn[nH]n1
- Potency [1]: > 11.4 µM
- activity change, negative = inhibition [2]: 11.1%
- Potency [3]: 10 µM (active)
- activity change, negative = inhibition [4]: 1.74%
- activity, negative = inhibition [5]: -5.07%
- Potency [6]: > 46 µM
- Potency [7]: > 9.22 µM
- activity change, negative = inhibition [8]: 5.89% [at 11.4 µM]
- outcome [9]: inactive

Compound: NC[C@@H](O)CSP(=O)(O)O
- Potency [1]: > 11.4 µM
- activity change, negative = inhibition [2]: -1.23%
- Potency [3]: inactive
- activity change, negative = inhibition [4]: -18.7%
- activity, negative = inhibition [5]: 2.46%
- Potency [6]: > 46 µM
- activity change, negative = inhibition [8]: -5.07% [at 11.4 µM]
- outcome [9]: inactive

Compound: c1ccc(CCN2CCCCCC2)nc1
- Potency [1]: > 11.4 µM
- activity change, negative = inhibition [2]: -1.84%
- Potency [3]: inactive
- activity change, negative = inhibition [4]: -10.4%
- activity, negative = inhibition [5]: 3.27%
- Potency [6]: > 46 µM
- activity change, negative = inhibition [8]: 4.35% [at 11.4 µM]
- outcome [9]: inactive

Compound: N[C@@H](CP(=O)(O)O)C(=O)O
- Potency [1]: > 11.4 µM
- activity change, negative = inhibition [2]: 0.329%
- Potency [3]: inactive
- activity change, negative = inhibition [4]: 2.91%
- activity, negative = inhibition [5]: 2.68%
- Potency [6]: > 46 µM
- Potency [7]: > 9.22 µM
- outcome [9]: inactive

Compound: O=C(O)c1cc(N=Nc2ccc([As](=O)(O)O)cc2)ccc1O
- Potency [1]: > 11.4 µM
- activity change, negative = inhibition [2]: 6.37%
- Potency [3]: inactive
- activity change, negative = inhibition [4]: 6.3%
- activity, negative = inhibition [5]: -0.258%
- Potency [6]: > 46 µM
- Potency [7]: > 9.22 µM
- activity change, negative = inhibition [8]: 2.47% [at 11.4 µM]
- outcome [9]: inactive
- Potency [11]: inactive
- Potency [12]: inactive

Compound: O=C(O)CN1C(=O)CN=C(c2ccccn2)c2cc(Cl)ccc21
- Potency [1]: > 11.4 µM
- activity change, negative = inhibition [2]: 0.0967%
- Potency [3]: 1.26 µM (active)
- activity change, negative = inhibition [4]: -1.6%
- activity, negative = inhibition [5]: 6.14%
- Potency [6]: > 46 µM
- Potency [7]: > 9.22 µM
- activity change, negative = inhibition [8]: 3.65% [at 11.4 µM]
- outcome [9]: inactive
